The results in this text go back to PubChem BioAssay.

The nature of experiment [1]: small molecules captured by biotinylated probe aFSTL3 – biochemical, small-molecule microarray, fluorescence 635/667, stem cell growth factor project, primary screen (AID 1064).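 Note: measures binding of the biotinylated anti-FSTL3 antibody to printed compounds.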 To be noted: higher = more signal.
The nature of experiment [2]: binders from COS7 lysate, DM2A8 probe, primary screen, torsin A project, cell lysate, small-molecule microarray, fluorescence 635/667 (AID 1065). Conditions: higher = more signal, COS7 lysate expressing mutant human TOR1A.
Experiment [3] is described as follows: small molecules captured by biotinylated probe aFGF2 – biochemical, small-molecule microarray, fluorescence 635/667, stem cell growth factor project, primary screen (AID 1067).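 Note: measures binding of biotinylated aFGF2 protein to printed compounds on slides; z-score merges feature fluorescence and signal-to-noise across triplicate slides.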 To be noted: higher = more signal.
Experiment [4] in a line: small molecules captured by biotinylated probe aFGF10 – biochemical, small-molecule microarray, fluorescence 635/667, stem cell growth factor project, primary screen (AID 1071).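 Note: score merges 667 nm spot intensity and signal to noise from triplicate slides.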 Conditions: higher = more signal.
The target in experiment [5] is Neurogenic locus notch homolog protein 2 (Homo sapiens) (UniProt Q04721). Kind of experiment: small molecules binding Notch2 protein – biochemical, small-molecule microarray, 635 nm fluorescence, stem cell growth factors, primary screen (AID 1073). To be noted: higher = more signal.
The target of experiment [6] is Pro-neuregulin-1, membrane-bound isoform (Homo sapiens) (UniProt Q02297). Kind of experiment: small molecules binding neuregulin-1 protein – biochemical, small-molecule microarray, fluorescence 635/667, psychiatric disease protein project, primary screen (AID 1075).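 Note: score combines 667 nm spot fluorescence with signal to noise.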 Conditions: NRG1 binding, 635 nm fluorescence, higher = more signal.
Experiment [7] relates to Neuregulin-1 EGF-like domain. Nature of the experiment: small molecules binding NRG1 EGF domain – biochemical, small-molecule microarray, 635 nm fluorescence, primary screen (AID 1081).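 Note: binding of the protein to compounds printed on small-molecule microarray slides.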 Conditions: higher = more signal.
Experiment [8] can be described thus: FRG1 expression reporter modulators in myotubes – cell-based, C2C12 myotubes, firefly/Renilla luciferase, luminescence, FRG1 inhibition for FSHD, primary screen (AID 1084). Conditions: FRG1 promoter luciferase, higher = more signal, called active from +8 up or from −8 down.
Experiment [9] in a line: small molecules captured by biotinylated probe aFST – biochemical, small-molecule microarray, fluorescence 635/667, stem cell growth factor project, primary screen (AID 1086).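 Note: score merges 667 nm fluorescence with signal-to-noise of each printed compound spot.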 Conditions: higher = more signal.
Experiment [10] is described as follows: binders of probe aHhip on microarray, primary screen, stem cell growth factor project, biochemical, small-molecule microarray, fluorescence 635/667 (AID 1087).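 Note: score merges spot fluorescence at 667nm with spot signal to noise ratio.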 To be noted: higher = more signal.

Calls of active or inactive are those of the source.

Chain of Pro-neuregulin-1, membrane-bound isoform (Homo sapiens) (Q02297 whole entry, looked up, the tested form may be a part, canonical isoform): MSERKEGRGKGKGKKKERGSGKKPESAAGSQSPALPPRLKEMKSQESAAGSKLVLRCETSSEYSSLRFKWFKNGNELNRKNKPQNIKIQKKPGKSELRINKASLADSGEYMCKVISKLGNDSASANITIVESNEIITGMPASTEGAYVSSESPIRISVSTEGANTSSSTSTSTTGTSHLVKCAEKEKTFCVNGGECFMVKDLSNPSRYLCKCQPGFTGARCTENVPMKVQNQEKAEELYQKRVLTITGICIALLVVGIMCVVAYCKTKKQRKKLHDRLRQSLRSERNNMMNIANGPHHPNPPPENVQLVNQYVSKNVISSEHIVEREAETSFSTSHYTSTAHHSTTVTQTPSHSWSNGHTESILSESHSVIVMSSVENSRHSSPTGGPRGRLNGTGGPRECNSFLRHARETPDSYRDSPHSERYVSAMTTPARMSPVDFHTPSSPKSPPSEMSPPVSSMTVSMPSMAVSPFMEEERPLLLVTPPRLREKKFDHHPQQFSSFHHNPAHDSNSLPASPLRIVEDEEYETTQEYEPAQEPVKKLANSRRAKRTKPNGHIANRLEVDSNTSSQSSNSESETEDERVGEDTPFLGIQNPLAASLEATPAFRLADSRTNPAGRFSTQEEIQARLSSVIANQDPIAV
Chain of Neurogenic locus notch homolog protein 2 (Homo sapiens) (Q04721 whole entry, looked up, canonical isoform): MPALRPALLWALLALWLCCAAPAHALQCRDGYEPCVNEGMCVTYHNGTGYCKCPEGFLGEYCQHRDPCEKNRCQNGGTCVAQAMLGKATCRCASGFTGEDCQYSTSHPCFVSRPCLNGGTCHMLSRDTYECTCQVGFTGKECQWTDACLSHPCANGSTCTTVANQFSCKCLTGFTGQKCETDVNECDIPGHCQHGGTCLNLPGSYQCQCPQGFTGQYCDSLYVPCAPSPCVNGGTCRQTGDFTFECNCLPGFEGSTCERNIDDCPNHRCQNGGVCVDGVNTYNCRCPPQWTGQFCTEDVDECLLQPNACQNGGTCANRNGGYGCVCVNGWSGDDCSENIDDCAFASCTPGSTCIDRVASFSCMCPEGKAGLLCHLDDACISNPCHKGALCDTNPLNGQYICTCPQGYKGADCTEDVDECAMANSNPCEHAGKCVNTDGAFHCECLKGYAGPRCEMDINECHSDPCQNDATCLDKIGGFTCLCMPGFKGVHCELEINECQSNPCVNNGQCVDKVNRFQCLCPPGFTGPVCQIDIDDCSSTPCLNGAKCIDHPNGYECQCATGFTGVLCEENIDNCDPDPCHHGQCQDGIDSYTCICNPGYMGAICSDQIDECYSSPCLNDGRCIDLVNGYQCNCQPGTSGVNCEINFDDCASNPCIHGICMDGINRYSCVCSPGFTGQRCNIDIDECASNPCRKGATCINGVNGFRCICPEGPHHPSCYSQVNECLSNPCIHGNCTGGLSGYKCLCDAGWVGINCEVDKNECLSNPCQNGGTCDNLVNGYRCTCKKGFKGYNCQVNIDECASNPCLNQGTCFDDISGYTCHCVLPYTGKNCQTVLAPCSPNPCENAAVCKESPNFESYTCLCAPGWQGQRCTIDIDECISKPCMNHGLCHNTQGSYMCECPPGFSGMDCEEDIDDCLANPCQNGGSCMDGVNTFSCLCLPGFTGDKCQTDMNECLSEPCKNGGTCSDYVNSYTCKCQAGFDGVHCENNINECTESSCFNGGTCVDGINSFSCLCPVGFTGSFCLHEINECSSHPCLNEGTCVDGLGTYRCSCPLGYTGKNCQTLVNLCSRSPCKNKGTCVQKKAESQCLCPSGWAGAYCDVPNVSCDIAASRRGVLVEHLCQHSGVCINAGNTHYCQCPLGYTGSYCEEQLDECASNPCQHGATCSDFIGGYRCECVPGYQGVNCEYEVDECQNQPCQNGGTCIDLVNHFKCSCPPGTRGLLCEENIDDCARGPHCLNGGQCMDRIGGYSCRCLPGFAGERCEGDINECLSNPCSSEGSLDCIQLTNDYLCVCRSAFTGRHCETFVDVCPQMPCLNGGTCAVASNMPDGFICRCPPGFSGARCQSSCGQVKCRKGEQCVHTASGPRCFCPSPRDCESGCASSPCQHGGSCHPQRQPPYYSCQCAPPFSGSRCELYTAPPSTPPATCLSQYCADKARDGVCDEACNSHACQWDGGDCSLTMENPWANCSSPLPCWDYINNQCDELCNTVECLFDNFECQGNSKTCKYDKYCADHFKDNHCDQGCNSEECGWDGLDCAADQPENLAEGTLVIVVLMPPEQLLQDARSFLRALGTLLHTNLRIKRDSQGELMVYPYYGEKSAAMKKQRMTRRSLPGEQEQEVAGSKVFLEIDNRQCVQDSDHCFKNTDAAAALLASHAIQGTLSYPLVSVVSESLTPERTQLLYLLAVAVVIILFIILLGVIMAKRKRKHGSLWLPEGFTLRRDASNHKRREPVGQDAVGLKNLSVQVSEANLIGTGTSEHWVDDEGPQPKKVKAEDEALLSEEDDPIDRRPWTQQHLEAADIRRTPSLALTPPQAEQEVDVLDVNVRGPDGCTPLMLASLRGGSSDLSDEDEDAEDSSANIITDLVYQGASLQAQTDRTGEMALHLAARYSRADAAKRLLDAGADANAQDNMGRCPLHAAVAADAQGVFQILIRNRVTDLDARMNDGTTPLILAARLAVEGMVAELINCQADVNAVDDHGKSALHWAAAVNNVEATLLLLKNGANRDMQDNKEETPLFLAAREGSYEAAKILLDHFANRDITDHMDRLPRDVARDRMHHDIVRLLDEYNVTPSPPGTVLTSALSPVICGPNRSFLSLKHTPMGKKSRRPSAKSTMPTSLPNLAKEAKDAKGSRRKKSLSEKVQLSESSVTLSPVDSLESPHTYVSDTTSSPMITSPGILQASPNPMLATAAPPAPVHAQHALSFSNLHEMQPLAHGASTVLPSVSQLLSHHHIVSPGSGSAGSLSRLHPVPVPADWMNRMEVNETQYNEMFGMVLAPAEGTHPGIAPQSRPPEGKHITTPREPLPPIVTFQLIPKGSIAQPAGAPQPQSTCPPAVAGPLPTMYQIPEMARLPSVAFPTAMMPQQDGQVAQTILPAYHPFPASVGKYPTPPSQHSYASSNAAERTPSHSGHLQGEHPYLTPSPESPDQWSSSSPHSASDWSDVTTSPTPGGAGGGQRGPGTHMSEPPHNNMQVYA

In the case of `C=C(COC)/C(=C/C[C@H](OC(C)=O)c1ccc(OCCO)cc1)c1cnc2ccccc2c1`, the composite z-score is 0.0732 in [1]; 0.0548 in [2]; 0.0001 in experiment [3]; 0.765 in [4]; 1.41 in [5]; -0.0967 in experiment [6]. Further, the composite z-score in [7] was 0.99; in experiment [9] it was 0.372; in [10] it was 0.176. For the same compound, in [8], the z-score was 0.345 (inactive).
In the case of `CO[C@H]1COC(=O)CC=C[C@H](C)[C@@H](OC)COC(=O)CC=C[C@@H]1C`, the composite z-score in [1] was -0.623; in [2] it was 1.7; in [3] it was -0.0775; in experiment [4], 0.227; in experiment [5] it was -0.209; in experiment [6], -0.768. In addition, the composite z-score was 0.692 in [7], -0.055 in [9] and -0.0994 in experiment [10]. In [8], the z-score was -1.12 (inactive).
As for `COCCOC(=O)N1C(=O)[C@@]2(c3cc(C#CCNC(N)=O)ccc31)[C@H](C(=O)N1CCCCCCC1)[C@H]1C(=O)O[C@H](c3ccccc3)[C@H](c3ccccc3)N1[C@@H]2c1ccccc1OCCO`, the composite z-score in experiment [1] was 2.42; in experiment [2] it was 0.288; in experiment [3] it was 0.129; in experiment [4], 0.452; in experiment [5], 1.38; in experiment [6], 1.03. Besides, the composite z-score in experiment [7] is 1.05; in experiment [9], 1.29; in experiment [10], 0.851. Besides, the z-score in experiment [8] is -0.556 (inactive).
For the compound `CCCC=C(CCC)[C@@H](NS(=O)(=O)c1ccc(C(F)(F)F)cc1)c1ccc(-c2ccccc2)cc1`, the composite z-score in [1] amounted to 0.357; in experiment [2], 0.0864; in [3], 0.0407; in experiment [4], 0.309; in experiment [5], 1.5; in experiment [6], 0.801. Further, the composite z-score is 1.02 in experiment [7], 1.38 in [9] and 2.14 in experiment [10]. The z-score in experiment [8] is -0.001 (inactive).
As to `CCOC(=O)[C@H]1C/C=C/C[C@H](C(=O)OCC)C(=O)O[C@H]2[C@@H](OC)O[C@H](CO)[C@@H](OC(=O)Nc3ccc(Br)cc3)[C@@H]2OC1=O`, the composite z-score was 0.762 in experiment [1]; 0.475 in [2]; -0.108 in experiment [3]; 0.28 in experiment [4]; 0.798 in experiment [5]; 0.991 in experiment [6]. The composite z-score in experiment [7] was 1.29; in [9], 0.449; in experiment [10], -0.0613. Also, in [8], the z-score is 0.892 (inactive).
`O=C(CS)NCCCCCCNC(=O)[C@@H]1C[C@@H]2C(=O)N[C@@H](Cc3ccccc3)C(=O)N2[C@@H]1c1ccc(O)cc1`: the composite z-score in experiment [1] is 0.0737; in [2], 1.09; in [3], -0.083; in experiment [4] it was 0.922; in [5], 0.412; in [6], 1.23. Moreover, the composite z-score turned out to be 1.41 in [7], 0.245 in experiment [9] and 0.0373 in experiment [10]. Also, the z-score in experiment [8] is 1.21 (inactive).
For the compound `CCOC(=O)C1=CCC(c2cccc3ccccc23)N(S(=O)(=O)c2ccc(C)cc2)C1` (stereo not given), the composite z-score in [1] was 0.609; in [2], -0.0897; in experiment [3] it was 0.0346; in [4], 0.323; in experiment [5], 1.46; in experiment [6], 1.21. Further, the composite z-score in [7] is 1.01; in experiment [9], 0.95; in experiment [10] it was -0.0237. In [8], the z-score was -1.05 (inactive).
As for `C=CCOC(=O)[C@@H]1[C@H]2C(=O)O[C@H](c3ccccc3)[C@H](c3ccccc3)N2[C@H](c2ccc(OCCOC(=O)[C@H]3C[C@H]4C(=O)N5CCC[C@H]5C(=O)N4[C@H]3c3ccc(O)cc3)cc2)[C@@]12C(=O)Nc1ccccc12`, the composite z-score is -0.536 in [1]; 0.774 in experiment [2]; -0.0169 in [3]; 0.691 in experiment [4]; 0.742 in experiment [5]; 0.968 in experiment [6]. In addition, the composite z-score is 1.3 in experiment [7], -0.0007 in [9] and -0.0994 in experiment [10]. Further, the z-score in experiment [8] is -0.619 (inactive).
For `COCCOC(=O)N1C(=O)[C@@]2(c3cc(C#CCNC(N)=O)ccc31)[C@H](c1ccc(OCCO)cc1)N1[C@H](c3ccccc3)[C@H](c3ccccc3)OC(=O)[C@H]1[C@@H]2C(=O)N1CCCCCCC1`, the composite z-score in [1] is 2.75; in [2] it was 0.0698; in experiment [3] it was 0.128; in experiment [4], 0.209; in experiment [5], 0.315; in experiment [6], -0.0446. Moreover, the composite z-score in experiment [7] is -0.116; in experiment [9], 1.46; in experiment [10], 0.167. Besides, in [8], the z-score was -0.271 (inactive).
Regarding `CCOC(=O)C[C@H]1[C@H](OC(=O)c2cc3ccccc3oc2=O)[C@@H](NC(=O)c2ccc3ccccc3c2)c2cc(OCCCO)ccc2N1C(=O)c1ccc2ccccc2n1`, the composite z-score in experiment [1] was -0.522; in [2], 0.128; in [3], -0.0336; in [4] it was 1.11; in experiment [5], 1.09; in [6], 0.384. In addition, the composite z-score in experiment [7] was 1.03; in experiment [9], 0.518; in experiment [10], -0.0994. For the same compound, the z-score in experiment [8] was -0.881 (inactive).
In the case of `O=C(NCc1ccccc1)[C@@]1(Cc2ccccc2)COC(c2ccc(OCCCO)cc2)=N1`, the composite z-score in experiment [1] was 0.618; in experiment [2], 0.0094; in experiment [3], -0.255; in experiment [4] it was 0.0532; in [5], 0.46; in [6], 1.51. For the same compound, the composite z-score turned out to be 1.19 in [7], 0.792 in experiment [9] and 0.113 in [10]. Further, the z-score in [8] was -3.27 (inactive).
For the compound `CO[C@@H]1COC(=O)[C@@H]2CCCN2C(=O)CC=C[C@@H](C)[C@H](OC)COC(=O)[C@@H]2CCCN2C(=O)CC=C[C@H]1C`, the composite z-score in experiment [1] was -0.614; in experiment [2] it was 0.164; in experiment [3] it was -0.113; in experiment [4], 0.0311; in [5], -0.545; in experiment [6], -0.312. Also, the composite z-score was 0.732 in [7], -0.0975 in [9] and 0.347 in experiment [10]. Besides, the z-score in [8] was 0.47 (inactive).
`CC1=C([C@H](O)CCc2ccccc2)[C@H](CO)[C@@H]2C(=O)N(Cc3ccccc3)C(=O)[C@@H]2C1`: the composite z-score is -0.183 in experiment [1]; 0.0897 in experiment [2]; 0.0137 in [3]; 0.216 in experiment [4]; 0.585 in experiment [5]; 0.181 in [6]. The composite z-score in experiment [7] is -0.107; in experiment [9], 0.0747; in experiment [10], -0.174. The z-score in experiment [8] is -0.69 (inactive).
As for `CC(C)(C)OC(=O)CC[C@@]1(C(=O)NCc2ccccc2)N=C(c2ccc(OCCCO)cc2)O[C@@H]1c1ccccc1`, the composite z-score was 0.844 in experiment [1]; 1.96 in experiment [2]; 0.0096 in [3]; 0.0922 in [4]; 1.24 in experiment [5]; 1.5 in [6]. Besides, the composite z-score in experiment [7] is 1.27; in experiment [9], 1.14; in experiment [10], -0.304. Moreover, the z-score in [8] is -2.49 (inactive).
On to `CN1C(=O)C2C=CC(C(O)C3CC=CCC3)N(Nc3ccccc3)C2C1=O` (stereo not given), for which the composite z-score in [1] came out at 0.0125; in experiment [2], 1.54; in [3] it was 0.0631; in [4] it was 0.752; in experiment [5], 1.62; in experiment [6], 1.85. Further, the composite z-score was found to be 1.29 in [7], 0.733 in [9] and 0.382 in [10]. Moreover, the z-score in experiment [8] was 0.294 (inactive).
On to `CO[C@H]1COC(=O)[C@H](C)COC(=O)[C@H](Cc2ccccc2)NC(=O)CC=C[C@H]1C`, for which the composite z-score in experiment [1] was 0.34; in [2], 0.355; in experiment [3], -0.167; in experiment [4], -0.106; in [5], -0.889; in experiment [6] it was -0.339. Also, the composite z-score in experiment [7] is -0.942; in experiment [9] it was 0.0716; in experiment [10], -0.455. Moreover, in experiment [8], the z-score was -0.412 (inactive).
